Records with an inconclusive call do not appear. Activity calls are given as the source filed them. Calls come from the whole dose curve; as a rule, active = well fitted inhibition curve with a large enough effect; inconclusive = small, poorly fitted or top-dose-only effect; inactive = flat fitted curve, though single readings scatter.
Experiments:
[1] = qHTS profiling for inhibitors of Plasmodium falciparum proliferation (AID 504749); note: nearly all actives have a fitted effect of over 60% in size;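 for activity, negative = inhibition: 0% = DMSO vehicle and full inhibition = artemisinin control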; settings: P. falciparum in erythrocytes, SYBR Green DNA, 72 h
How it was run: (§1)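 Three-day growth assay of blood-stage parasites in erythrocytes (0.3% parasitemia, 2.5% hematocrit) at 37 C, 5% CO2, quantified by SYBR Green DNA staining after overnight detergent lysis.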

[2] = test system: 3D7; assay: as above; settings: P. falciparum in erythrocytes, SYBR Green DNA, 72 h; series mostly up to 28.7 µM
How it was run: as §1

[3] = test system: 7G8; assay: as above; settings: P. falciparum in erythrocytes, SYBR Green DNA, 72 h; series mostly up to 28.7 µM
How it was run: as §1

[4] = test system: AA1029; assay: as above; settings: P. falciparum in erythrocytes, SYBR Green DNA, 72 h; series mostly up to 28.7 µM
How it was run: as §1

[5] = test system: AS120; assay: as above; settings: P. falciparum in erythrocytes, SYBR Green DNA, 72 h; series mostly up to 28.7 µM
How it was run: as §1

[6] = test system: ATS189; assay: as above; settings: P. falciparum in erythrocytes, SYBR Green DNA, 72 h; series mostly up to 28.7 µM
How it was run: as §1

[7] = test system: ATS95; assay: as above; settings: P. falciparum in erythrocytes, SYBR Green DNA, 72 h; series mostly up to 28.7 µM
How it was run: as §1

[8] = test system: C2A; assay: as above; settings: P. falciparum in erythrocytes, SYBR Green DNA, 72 h; series mostly up to 28.7 µM
How it was run: as §1

[9] = test system: CP185; assay: as above; settings: P. falciparum in erythrocytes, SYBR Green DNA, 72 h; series mostly up to 28.7 µM
How it was run: as §1

[10] = test system: CP191; assay: as above; settings: P. falciparum in erythrocytes, SYBR Green DNA, 72 h; series mostly up to 28.7 µM
How it was run: as §1

[11] = test system: CP192; assay: as above; settings: P. falciparum in erythrocytes, SYBR Green DNA, 72 h; series mostly up to 28.7 µM
How it was run: as §1

[12] = test system: CP194; assay: as above; settings: P. falciparum in erythrocytes, SYBR Green DNA, 72 h; series mostly up to 28.7 µM
How it was run: as §1

[13] = test system: CP201; assay: as above; settings: P. falciparum in erythrocytes, SYBR Green DNA, 72 h; series mostly up to 28.7 µM
How it was run: as §1

[14] = test system: CP203; assay: as above; settings: P. falciparum in erythrocytes, SYBR Green DNA, 72 h; series mostly up to 28.7 µM
How it was run: as §1

[15] = test system: CP211; assay: as above; settings: P. falciparum in erythrocytes, SYBR Green DNA, 72 h; series mostly up to 28.7 µM
How it was run: as §1

[16] = test system: CP215; assay: as above; settings: P. falciparum in erythrocytes, SYBR Green DNA, 72 h; series mostly up to 28.7 µM
How it was run: as §1

[17] = test system: CP217; assay: as above; settings: P. falciparum in erythrocytes, SYBR Green DNA, 72 h; series mostly up to 28.7 µM
How it was run: as §1

[18] = test system: CP237; assay: as above; settings: P. falciparum in erythrocytes, SYBR Green DNA, 72 h; series mostly up to 28.7 µM
How it was run: as §1

[19] = test system: CP238; assay: as above; settings: P. falciparum in erythrocytes, SYBR Green DNA, 72 h; series mostly up to 28.7 µM
How it was run: as §1

[20] = test system: CP247; assay: as above; settings: P. falciparum in erythrocytes, SYBR Green DNA, 72 h; series mostly up to 28.7 µM
How it was run: as §1

[21] = at 12.8 µM (top of the series), parasite line A
[22] = at 12.8 µM (top of the series), parasite line B
[23] = at 28.7 µM (top of the series), parasite line A
[24] = at 28.7 µM (top of the series), parasite line B
Potency is the fitted concentration of half-maximal effect.

CCCCOc1ccc(C(=O)CCN2CCCCC2)cc1
inactive: activity, negative = inhibition [1, 21] 2.86% | activity, negative = inhibition [1, 22] -20.7% | Potency [2] | Potency [3] | Potency [4] | Potency [5] | Potency [6] | Potency [7] | Potency [8] | Potency [9] | Potency [10] | Potency [11] | Potency [12] | Potency [13] | Potency [14] | Potency [15] | Potency [16] | Potency [17] | Potency [18] | Potency [19] | Potency [20]

CN1C2CCC1CC(OC(=O)c1c[nH]c3ccccc13)C2 (stereo not given)
active: Potency [3] 10 µM
inactive: activity, negative = inhibition [1, 23] 9.99% | activity, negative = inhibition [1, 24] 3.24% | Potency [2] | Potency [4] | Potency [5] | Potency [6] | Potency [7] | Potency [8] | Potency [9] | Potency [10] | Potency [11] | Potency [12] | Potency [13] | Potency [14] | Potency [15] | Potency [16] | Potency [17] | Potency [18] | Potency [19] | Potency [20]

CC(=O)N(O)CCCCCNC(=O)CCC(=O)N(O)CCCCCNC(=O)CCC(=O)N(O)CCCCCN
inactive: activity, negative = inhibition [1, 21] 5.32% | activity, negative = inhibition [1, 22] 1.3% | Potency [2] | Potency [3] | Potency [4] | Potency [5] | Potency [6] | Potency [7] | Potency [8] | Potency [9] | Potency [10] | Potency [11] | Potency [12] | Potency [13] | Potency [14] | Potency [15] | Potency [16] | Potency [17] | Potency [18] | Potency [19] | Potency [20]

CCOc1ccc(NC(=O)CC(C)O)cc1 (stereo not given)
inactive: activity, negative = inhibition [1, 23] -3.02% | activity, negative = inhibition [1, 24] 4.79% | Potency [2] | Potency [3] | Potency [4] | Potency [5] | Potency [6] | Potency [7] | Potency [8] | Potency [9] | Potency [10] | Potency [11] | Potency [12] | Potency [13] | Potency [14] | Potency [15] | Potency [16] | Potency [17] | Potency [18] | Potency [19] | Potency [20]

CC1(C)CCC(NC(=O)[C@@H](N)CCC(=O)O)CC1
inactive: activity, negative = inhibition [1, 23] 2.48% | activity, negative = inhibition [1, 24] 10.3% | Potency [2] | Potency [3] | Potency [4] | Potency [5] | Potency [6] | Potency [7] | Potency [8] | Potency [9] | Potency [10] | Potency [11] | Potency [12] | Potency [13] | Potency [14] | Potency [15] | Potency [16] | Potency [17] | Potency [18] | Potency [19] | Potency [20]
